Sampled rows, rich in hits. Any-hit rate of the full collection: about 1.8%.
ARNT-TACC3 inh: ARNT/TACC3 interaction disruption. Q9Y6A5. AlphaScreen His-ARNT PAS-B/GST-TACC3 binding, luminescence; TACC3 fragment carries E629A point mutation. inhibition, % at 9.99 µM. actives 0.66% (n = 390,000). AID 623870;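 active means mean inhibition of replicates at least 50% and at least half of replicates each reaching 50%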
ABCB6 inh 2: inhibitors of human ABC transporter ABCB6. fluorescence ratio to DMSO, % at 10 µM. K562-ABCB6 porphyrin accumulation, flow cytometry, 1 h; hits give low values. Q9NP58. actives 0.19% (n = 360,000);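 active means fluorescence ratio to DMSO below 75%, the collection mean minus 3 SD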;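 further: signal is porphyrin accumulated inside mitochondria; lower ratio means ABCB6 inhibition with less porphyrin fluorescence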
iPSC survival up: increases survival of single human iPS cells; survival enhancement, % at 20 µM; AID 602274; hiPSC single-cell survival, ATPlite luminescence; 100% = ROCK inhibitor wells, 0% = DMSO; actives 0.044% (n = 360,000); in the data active means survival enhancement above about 18%;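 further: cells exposed to compounds for 16 hours before the ATP read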
INS-1E GSIS act: primary screen for activators of insulin secretion dependent on glucose, INS-1E cells, GLuc reporter luminescence; INS-1E GLuc reporter insulin secretion, 2-3 h; activation, % at 16.6 µM; actives 0.61% (n = 370,000); AID 743287;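 active means lowest replicate activation of at least 40%, so every replicate reaches that level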
NRP1-CendR mod: NRP-1/CendR interaction modulation. actives 0.85% (n = 360,000). inhibition, % at 25 µM. O14786. AID 602438. FAM-RPARPAR peptide binding to NRP-1, fluorescence polarization;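 active means inhibition or corrected inhibition above about 18%, plus a signal ratio from 0.5 to 1.5, limit read from the data, passing the limit was not always enough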
ARNT Alpha ctr: AlphaScreen artifact in ARNT/TACC3 counter-screen | His-ARNT PASB-GST AlphaScreen artifact counter-screen, luminescence | actives 50% (n = 1,200) | AC50, µM (doses to about 68 µM) | shares compounds with ARNT-TACC3 inh | AID 651705;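 active means every separate test run was called active for a drop in luminescence, with AC50 within twice the top valid dose, actives reach about 71 µM in these data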
Hits are given with their value; i = inactive; nt = no result shown; + = active, no number.

SMILES | ARNT-TACC3 inh | ABCB6 inh 2 | iPSC survival up | INS-1E GSIS act | NRP1-CendR mod | ARNT Alpha ctr
CC(=O)c1ccc(NC(=O)COC(=O)Cn2cnc3ccccc32)cc1 | i | i | i | i | i | nt
CCN(CC)CC(=O)N1N=C(c2cccs2)CC1c1ccco1 (centres undefined) | i | i | i | nt | i | nt
CN(C)CCCNC(=O)c1ccc(-c2cc(O)c3ncccc3c2)cc1 | 59.7 | i | i | nt | i | 13.8µM
CN1C(=O)c2cc(NC(=O)C3CCCC3)ccc2OC[C@H]2O[C@@H](CC(=O)Nc3ccccc3)CC[C@H]21 | i | nt | nt | i | nt | nt
COc1ccc(S(=O)(=O)N(C)C[C@@H]2Oc3ccc(NC(=O)CCN4CCOCC4)cc3CC(=O)N([C@H](C)CO)C[C@H]2C)cc1 | i | nt | nt | i | nt | nt
c1ccc(-c2nnc(-c3ccccn3)nc2NCC2CCCCC2)cc1 | nt | nt | nt | nt | nt | 3.1µM
c1ccc(-c2nnc(-c3ccccn3)nc2NCCN2CCOCC2)cc1 | nt | nt | nt | nt | nt | 0.83µM
COc1cc(OC)cc(C(=O)Oc2c(CN3CCOCC3)cc(Cl)c3cccnc23)c1 | 41 | i | i | i | i | i
CCCCNc1c(-c2ccccn2)nc2nc(C)cc(C)n12 | nt | i | i | i | i | nt
COc1ccc(/C=N/NC(=O)C(C)n2nnc3ccccc32)cc1OC (centres undefined) | i | i | i | nt | i | nt
O=C(c1ccccn1)N1CC[C@@H]2[C@H]1c1cc(Br)ccc1N[C@@H]2CO | 69 | nt | nt | i | nt | 53µM
c1ccc(-c2cnnc(-c3ccccn3)n2)cc1 | 57 | i | i | i | i | 26µM
C[C@@H]1CN([C@H](C)CO)C(=O)c2cccc(NC(=O)c3ccncc3)c2O[C@@H]1CN(C)Cc1ccc(-c2ccccc2)cc1 | + | nt | nt | i | nt | i
O=C(NCC1CC1)c1cc(-c2ccccc2)on1 | nt | nt | nt | nt | nt | i
Cc1ccc(S(=O)(=O)N[C@@H]2CC[C@H](CCn3cc(C4CCCC4)nn3)O[C@@H]2CO)cc1 | nt | nt | nt | i | nt | nt
Cc1ccc(S(=O)(=O)Cn2nnnc2C(c2ccccc2)N2CCN(c3ccccc3)CC2)cc1 (centres undefined) | 58.4 | i | i | nt | i | i
Cc1noc(C)c1NC(=O)Nc1ccc2c(c1)CC(=O)N([C@H](C)CO)C[C@H](C)[C@@H](CN(C)Cc1ccc(Oc3ccccc3)cc1)O2 | i | nt | nt | i | nt | nt
Cc1ccccc1NC(=O)CSc1ccc(-c2ccccn2)nn1 | 61.1 | i | i | i | i | 35.1µM
C/C=C/Cn1c(SC)nc2c1c(=O)[nH]c(=O)n2C | i | i | i | nt | i | nt
C[C@H](CO)N1C[C@H](C)[C@@H](CN(C)S(=O)(=O)c2ccc(Cl)cc2)Oc2c(NC(=O)Nc3cccc4ccccc34)cccc2C1=O | 52 | nt | nt | i | nt | 24µM
Cc1ccc(N(Cc2ccccc2F)S(C)(=O)=O)c(C)c1 | i | i | i | i | i | nt
COC(=O)c1c(NC(=O)CN2CCC3(O)CCCCC3C2c2ccc(F)cc2)sc(C)c1C (centres undefined) | i | i | i | i | i | nt
Cc1nnc(NS(=O)(=O)c2ccc(N)cc2)s1 | i | i | i | i | i | nt
O=[N+]([O-])c1ccc(Oc2ccc(S(=O)(=O)Nc3ccccc3)cc2)cc1 | i | i | i | nt | i | nt
O=C(O)CCCCCN1C(=O)/C(=C\c2ccc(-c3ccc(Cl)cc3)o2)SC1=S | i | i | i | i | i | nt

Assay outcomes from PubChem.
